Results filed as inconclusive are left out. The source made the active and inactive calls. Calls follow the shape of the dose curve; as a rule, active = well fitted curve in the direction sought with a large enough effect in the signal ratio, with a control signal flat (not every such curve was filed as active); inconclusive = small, poorly fitted or top-dose-only effect, or effect the other way, or a change in a side signal; inactive = no such curve, though single readings can be large or run the other way; the % refers to the signal ratio.
biological target: Peroxisome proliferator-activated receptor gamma (Homo sapiens) (UniProt P37231); test: qHTS assay for small molecule agonists of peroxisome proliferator-activated receptor gamma signaling (AID 588536); conditions: HEK293 PPARg-UAS-bla, beta-lactamase ratio, 16 h, percent of rosiglitazone response, DMSO as zero; series mostly up to 76.7 µM; activation: at the top concentration
Sequence (P37231 whole entry, looked up): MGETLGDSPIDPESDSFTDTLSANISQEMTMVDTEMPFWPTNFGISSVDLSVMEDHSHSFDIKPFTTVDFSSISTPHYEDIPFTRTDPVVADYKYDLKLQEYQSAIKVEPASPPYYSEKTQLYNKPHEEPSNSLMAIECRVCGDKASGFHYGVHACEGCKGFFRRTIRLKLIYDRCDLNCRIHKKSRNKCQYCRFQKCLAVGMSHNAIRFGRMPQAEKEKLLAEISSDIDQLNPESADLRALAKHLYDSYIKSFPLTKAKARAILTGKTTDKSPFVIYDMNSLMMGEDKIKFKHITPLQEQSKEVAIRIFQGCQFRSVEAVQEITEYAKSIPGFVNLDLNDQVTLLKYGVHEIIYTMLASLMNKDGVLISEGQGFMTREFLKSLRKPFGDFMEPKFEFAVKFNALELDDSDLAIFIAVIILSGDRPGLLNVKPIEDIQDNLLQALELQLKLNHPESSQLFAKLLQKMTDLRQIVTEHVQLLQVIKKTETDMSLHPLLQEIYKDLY
Text: NIH Chemical Genomics Center [NCGC] U.S. Environmental Protection Agency [EPA] National Institutes of Environmental Health Sciences [NIEHS] National Toxicology Program [NTP] NCGC Assay Overview The Peroxisome proliferator-activated receptors (PPARs) are lipid-activated transcription factors of the nuclear receptor superfamily with three distinct subtypes namely PPAR alpha, PPAR delta (also called PPAR beta) and PPAR gamma. All these subtypes heterodimerizes with Retinoid X receptor (RXR) and these heterodimers regulate transcription of various genes. PPAR-gamma (glitazone receptor) agonists have been used in the treatment of type 2 diabetes and dyslipidaemia. It is involved in the regulation of glucose and lipid metabolism. PPAR-gamma activates certain genes like Paraoxonase 1 which is responsible for hydrolyzing organophosphates. PPAR-gamma agonists may also be therapeutically important in the treatment of coronary artery disease, obesity and cancer and atherosclerosis.
NCGC Assay Protocol Summary Using a beta-lactamase reporter-gene under control of Peroxisome Proliferator-Activated-gamma (PPAR-gamma) response element, a cell-based assay [GeneBLAzer PPAR-gamma-UAS-bla assay developed by Invitrogen] was used to measure PPAR-gamma ligands signaling. GeneBLAzer PPAR-gamma-UAS-bla-HEK293 cells were used with assay medium containing 1% charcoal/dextran treated FBS. The assay was performed in clear bottom black Greiner 1536-well plates. Rosiglitazone was used in the screen as the positive control. Library compounds were measured for their ability to stimulate the reporter gene activity. Compounds were screened in a titration series in 1536-well format. The fluorescence intensity (405 nm excitation, 460/530 nm emission) was measured using an EnVision plate reader. Data was normalized relative to Rosiglitazone control (2 uM, 100%), and DMSO only wells (basal, 0%). Concentration-response titration points for each compound were fitted to the Hill equation yielding concentrations of half-maximal stimulation (EC50) and maximal response (efficacy) values. qHTS protocol for PPAR-gamma beta-lactamase assay in agonist mode [Step] [Parameter] [Value] [Description] 1. Reagent; 6 uL; 3000 cells/well 2. Incubation; 37 C for 6 - 6.5 hrs 3. Compounds; 23 nL; 0.59 nM to 92 uM 4. Controls (Rosiglitazone); 23 nL, - One column with dose response, start 19 uM, 1:3 dilutions in duplicates - Final concentrations of 2 uM and 0.5 uM in two columns 5. Incubation; 37 C for 16 hrs 6. Detection reagent; 1 uL of CCF4-dye 7. Incubation; RT for 2 hrs 8. Detection; Fluorescence; Envision plate reader

Row | Compound | activation | outcome
1 | NC(N)=NC(=O)c1nc(Cl)c(N)nc1N | 3.06% (inactive) | 
2 | C[C@]12CCC(=O)C=C1CC[C@@H]1[C@@H]2[C@@H](O)C[C@@]2(C)[C@H]1CC[C@]2(O)C(=O)CO | 0.571% (inactive) | 
3 | CCCC(CCC)C(=O)O |  | inactive
4 | O=NN(CCCl)C(=O)NCCCl | -1.02% (inactive) | 
5 | O=c1[nH]cnc2[nH]ncc12 | 2.87% (inactive) | 
6 | CC(=O)Oc1ccccc1C(=O)O |  | inactive
7 | NS(=O)(=O)c1cc2c(cc1Cl)NC=NS2(=O)=O | -0.952% (inactive) | 
8 | Cn1cnc([N+](=O)[O-])c1Sc1ncnc2nc[nH]c12 |  | inactive
9 | NC[C@H](O)c1ccc(O)c(O)c1 | -5.92% (inactive) | 
10 | O=C1CCC(N2C(=O)c3ccccc3C2=O)C(=O)N1 (stereo not drawn) | -3.42% (inactive) | 
11 | NC(=O)c1cnccn1 |  | inactive
12 | COc1ccc2nc(S(=O)Cc3ncc(C)c(OC)c3C)[nH]c2c1 (stereo not drawn) | -12.8% (inactive) | 
13 | Cc1ccccc1C(OCCN(C)C)c1ccccc1 (stereo not drawn) | -11.5% (inactive) | 

From PubChem BioAssay (NCATS)
